These sequences were tested on VDR:RXRa (NR concentration 270 nM, RXRa partner concentration 90 nM) (assay: PBM binding z-score (relative to random genomic background probes); higher = stronger binding; sequences stand for … in GC…GCGATTGACAGCGTAGAATGAAGG).
Protocol: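 Protein-binding microarray (Agilent 4x180K custom design, double-stranded 60-nt probes: 5' GC cap, 34-nt variable region, 24-nt constant primer region; full probe sequence given). Purified or IVT nuclear receptor:RXRα heterodimers (3:1 NR:RXRα, mostly 270:90 nM) or homodimers were incubated for 1 h in PBS with 2% milk and no ligand, then detected with Alexa488 antibodies. Fluorescence from o1-orientation probes (~5 replicates averaged) was converted to z-scores against 500 random hg19 background probes. Variable regions are seed direct-repeat (DR0–DR5) sites, all their single-nucleotide variants and half-site ablations.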
For AGAATGAGGTTATACGTCGATCAGGGAAGAAAGT, the PBM binding z-score was 1.29. CCTGCTATGTCAATGGTCAGCTAAAGCAGCTCGC gave a PBM binding z-score of -0.397. CCTCGGAGGACAGAAGGTCGGAGCTGTCCGCTTT was tested, and the PBM binding z-score was -0.398. In the case of TCTCAAAGTTCAAAGGTAACGTAAGTATCCACAC, the PBM binding z-score is reported as 4.93. With TGAATGAGGTTATAAGATCAGGGAGCGTTGCAAA the PBM binding z-score was 0.606. For CCGACTGGGGCATAAGGTTACCCTAAGCCAGCCC, the PBM binding z-score was 0.27. Sequence TCTTGTAGATCAAGCAGGTTAAGACAGCCTGAGT has a PBM binding z-score of 0.279. Sequence ATATGTAAGTTAGCTGGGGTCATTCAGACTAGGC has a PBM binding z-score of 5.25. Sequence CAAACTCGGTCAAAGGTCAAAGTCGAGCCAACCA has a PBM binding z-score of 6.22. For TCTATTAGTTGAGTAGGGCAACCGAAACAGCGGA, the PBM binding z-score was -0.07. Sequence GAAGACAGGTGAAACGCAGGTAACTCAGGGTGGC has a PBM binding z-score of -0.438. Sequence CTACCAAGGTGAACAAGATCGTTGATTACTATTC has a PBM binding z-score of 1.31. Work on CAGCCTAGGTCAGGGCCATTATAGGAGGAACGTT yielded a PBM binding z-score of 0.399. CGAACTAGGTCACGAAAGGTCAAAGTCGAATGAC was tested, and the PBM binding z-score was 6.89. TCTTGTAGATCAACAAGAGGTTAAGAAAGATCGA showed a PBM binding z-score of 1.08. ATACCAAGCTGATCGTGAGGTCGTTGATACTAAC showed a PBM binding z-score of 1.38. In the case of TAGCCTAGTTCATGGGCCAGTATACCACGCGAAC, the PBM binding z-score is reported as 0.685. CAAACTAGGTCACAGATGTCAAAGTCCGTGCGTA was tested, and the PBM binding z-score was 4.5. With CCCAGCAGGCCAATCTGGGTCACTCAAGGCTTGA the PBM binding z-score was 0.284. Work on TATACAGGGTCAAAGGACAGAGTACGAATGTCGA yielded a PBM binding z-score of 4.6. With CGTCCAAGGTCTATGCTAGGTCAGTGAAAGCATT the PBM binding z-score was 0.278. CCAACTAGGTCACGAAAGGTCAAAGTCGAATGAC gave a PBM binding z-score of 6.81. Sequence TAGCCTAGGTCATGGGCCAATATACCACGCGAAC has a PBM binding z-score of 2.06. CGTCCAAGGTCAGCTGGTCAGTGAAAGCGACGTG gave a PBM binding z-score of 2.66. TGTCAAAGTTCAAATGTAACGTAAGTATCCACAC was tested, and the PBM binding z-score was 4.57. TCTTGTAGATCAATGGAGGTTAAGAAAGTGCGCT gave a PBM binding z-score of 1.38. ATCTCTAGGTAAACAAGTTCAGTGAATGCCGAAC gave a PBM binding z-score of 4. Sequence CGTCAGAGTTCAAGGTAACGTAACAGAAAGCAGC has a PBM binding z-score of 4.23. Work on AGAATGAGGTTATTAAGATCAGGCAATTGCGGTC yielded a PBM binding z-score of 2.48. CGTCCAAGGTCAGAGAGGTCCGTGAATGCCGAGT showed a PBM binding z-score of 4.73. Sequence CCTACTGAGCCATCAGGTCATTGATATCAACGTT has a PBM binding z-score of 2.15. For TTAATGAGGTTATAAGATCAGGGAACGTTGCAAA, the PBM binding z-score was 1.27. CCTTACGGGTCACTCGAGGTTATAGCATCGGAGT was tested, and the PBM binding z-score was 5.11. In the case of GCTACTGGGGCATCAGCAGGTTACCATAACTTAA, the PBM binding z-score is reported as 0.0562. TCAATTAGTTGAAGGGCAACCGACGAGTCCGTTT was tested, and the PBM binding z-score was 0.667. GCGACTGGGGCATTAGCAGGTTACCATAACTTAA showed a PBM binding z-score of -0.196. Work on ACTTGCAGGCCAAGGGTCACTCAAGATTAGTCCG yielded a PBM binding z-score of 3.05. With CCTCGGAGGACAACAAGAGGTCAGAGCTGCCAGA the PBM binding z-score was 2.88. Work on TTAACAAGGTGAGCTGAGGTCGTTGATCCAACTC yielded a PBM binding z-score of 4.08. With CCTAGTTGATCAAGGTCACACACGCTATAGGTAC the PBM binding z-score was 4.91.

Reference: the supplement of paper PMC6555819
